Assay results as given in PubChem BioAssay (EPA / NIEHS).
Where “and” joins values, the source holds several entries; their conditions need not be identical. Identical values can stand only once. Where a structure was tested more than once in an assay, its records may differ in their call. Calls of active or inactive are those of the source. Rule for the calls: active = hit-call score of the fitted dose curve at least 0.9, where 1 is the maximum; inactive = score below 0.9.

These compounds were tested on CD90, THY1 (gene 7070) (assay: BSK_BF4T_CD90: BioMAP Diversity Plus: BF4T Assay for CD90 Biomarker Activity (AID 2284262)). Settings: primary human bronchial epithelial cells with fibroblasts.
Description: BSK_BF4T is a cell-based, multiplexed-readout assay that uses bronchial epithelial cells and dermal fibroblasts, a human vascular primary cell, with measurements taken at 24 hours after chemical dosing in a microplate: 96-well plate.BSK_BF4T_CD90 is an assay component measured in the BSK_BF4T assay. It measures CD90 antibody related to regulation of gene expression using ELISA technology.Data from the assay component BSK_BF4T_CD90 was analyzed at the endpoint, BSK_BF4T_CD90, in the positive analysis fitting direction relative to DMSO as the negative control and baseline of activity. Using a type of binding reporter, gain or loss-of-signal activity can be used to understand protein changes. To generalize the intended target to other relatable targets, this assay endpoint is annotated to the 'cytokine' intended target family, where the subfamily is 'inflammatory factor'.
The levels of cell surface (or secreted, indicated by the prefix "s") biomarker endpoints were measured by ELISA. Overt cytotoxicity to cells in confluent adherent cultures (all systems other than the BT system) was assessed by measuring total protein levels using sulforhodamine B (SRB) staining in parallel cultures at the time of biomarker measurements, indicated as SRB endpoints. For proliferation assays for adherent cell types, individual cell types are cultured at sub-confluence and relative cell numbers quantified by SRB staining at time points optimized for each system (48 h: 3C and CASM3C systems; 72 h: BT and HDF3CGF systems; 96 h: SAg system). SRB was performed by staining cells with 0.1% SRB after fixation with 10% TCA and reading wells at 560 nm.Viability and proliferation of PBMC (T cells) was quantified by Alamar Blue reduction for the SAg and BT systems. For PBMC viability (referred to as PBMC Cytotoxicity within the assay endpoint names), cells were plated (75,000/well in a 96-well plate) and then chemical samples added for 1 h before addition of activators, SEB and TSST-1 (20 ng/mL final concentration each). Cells were incubated for 90 h. Then, Alamar Blue (20 uL/well) (Invitrogen, Cat DAL1100) was added for 6 h, and the plates were read with a fluorescence microplate reader at 546/580 nm (excitation/emission). For PBMC proliferation, cells were plated and activated as above but incubated for only 16 h prior to addition of Alamar Blue. Plates were read after 6 h.
With `C=CC(F)(F)C(F)(F)C(F)(F)C(F)(F)C(F)(F)C(F)(F)C(F)(F)C(F)(F)F` the outcome was “inactive”.
`O=C(O)C(F)(OC(F)(F)C(F)(OC(F)(F)C(F)(OC(F)(F)C(F)(F)C(F)(F)F)C(F)(F)F)C(F)(F)F)C(F)(F)F` (stereo not given) was tested, and the outcome was “inactive”.
With `O=P(O)(O)OCCC(F)(F)C(F)(F)C(F)(F)C(F)(F)C(F)(F)C(F)(F)F` the outcome was “inactive”.
`O=C(O)C(F)(F)C(F)(F)F` was tested, and the outcome was “inactive”.
For `C=C(C)C(=O)OCC(F)(F)C(F)(F)C(F)(F)C(F)(F)C(F)(F)C(F)(F)C(F)(F)F`, the outcome was “inactive”.
In the case of `FC(F)(Br)C(F)(F)C(F)(F)C(F)(F)C(F)(F)C(F)(F)Br`, the outcome is reported as “inactive”.
With `Cc1ccc(S(=O)(=O)OCC(F)(F)C(F)(F)C(F)(F)C(F)(F)C(F)(F)C(F)F)cc1` the outcome was “inactive”.
For `FC1CC(F)(F)C(F)(F)C1(F)F` (stereo not given), the outcome was “inactive”.
In the case of `FC(F)(F)C(F)(F)C(F)(F)C(F)(F)CCI`, the outcome is reported as “inactive”.
With `CCO[Si](CCC(F)(F)C(F)(F)C(F)(F)C(F)(F)C(F)(F)C(F)(F)F)(OCC)OCC` the outcome was “inactive”.
`FC(F)(F)C(F)(F)C(F)(F)C(F)(F)C(F)(F)C(F)(F)CC1CO1` (stereo not given) was tested, and the outcome was “inactive”.
For `FC(F)(F)C(F)(F)C(F)(F)CI`, the outcome was “inactive”.
For `C=CC(=O)OCC(F)(F)C(F)(F)C(F)(F)C(F)(F)COC(=O)C=C`, the outcome was “inactive”.
In the case of `O=C(O)C(F)(F)C(F)(F)OC(F)(F)F`, the outcome is reported as “inactive”.
With `OCC(F)(F)C(F)(F)C(F)(F)F` the outcome was “inactive”.
With `FC(F)(F)C(F)(F)C(F)(F)C(F)(F)C(F)(F)C(F)(F)C(F)(F)C(F)(F)CCS` the outcome was “inactive”.
`O=C(O)C(F)(F)C(F)(F)C(F)(F)C(F)(F)F` was tested, and the outcome was “inactive”.
With `FC(F)(F)C(F)(F)CNCC(F)(F)C(F)(F)F` the outcome was “inactive”.
For `O=C(O)C(F)(F)C(F)(F)C(F)(F)C(F)(F)C(F)(F)C(F)(F)C(F)(F)C(F)(F)Cl`, the outcome was “inactive” and the AC50 was 30 µM (active).
`C=CC(=O)OCC(F)(F)C(F)(F)C(F)(F)C(F)(F)C(F)(F)C(F)(F)C(F)(F)F` was tested, and the outcome was “inactive”.
In the case of `O=C(O)C=C(C(F)(F)F)C(F)(F)F`, the outcome is reported as “inactive”.
`FC(F)(F)C(F)(F)C(F)(F)C(F)(F)C(F)(F)C(F)(F)C(F)(F)Br` was tested, and the outcome was “inactive”.
In the case of `FC(F)(F)C(F)(F)C(F)(F)N(C(F)(F)C(F)(F)C(F)(F)F)C(F)(F)C(F)(F)C(F)(F)F`, the outcome is reported as “inactive”.
With `FC(F)(F)C(F)(F)C(F)(F)C(F)(F)C(F)(F)C(F)(F)CCS` the outcome was “inactive”.
In the case of `OCCCC(F)(F)C(F)(F)C(F)(F)F`, the outcome is reported as “inactive”.
With `O=C(O)C(F)(F)C(F)(F)C(F)(F)C(F)(F)C(F)(F)C(F)(F)C(F)(F)C(F)(F)C(F)(F)C(F)(F)C(F)(F)C(F)(F)C(F)(F)F` the outcome was “inactive”.
In the case of `FC(F)(F)C(F)(F)C(F)(F)C(F)(F)C(F)(F)C(F)(F)C(F)(F)C(F)(F)F`, the outcome is reported as “inactive”.
With `C=CC(F)(F)C(F)(F)C(F)(F)C(F)(F)C(F)(F)C(F)(F)C(F)(F)C(F)(F)C=C` the outcome was “inactive”.
With `O=S(=O)(O)C(F)(F)C(F)(F)C(F)(F)C(F)(F)C(F)(F)C(F)(F)C(F)(F)F` the outcome was “inactive”.
For `FC(F)(F)C(F)(F)C(F)(F)C(F)(F)C(F)(F)CCI`, the outcome was “inactive”.
In the case of `O=S(=O)(OCC(F)F)C(F)(F)F`, the outcome is reported as “inactive”.
`O=C(O)C(F)(OC(F)(F)C(F)(OC(F)(F)C(F)(F)C(F)(F)F)C(F)(F)F)C(F)(F)F` (stereo not given) was tested, and the outcome was “inactive”.
`COC(=O)CCC(F)(F)C(F)(F)C(F)(F)C(F)(F)F` was tested, and the outcome was “inactive”.
In the case of `FC(F)(I)C(F)(F)C(F)(F)C(F)(F)I`, the outcome is reported as “inactive”.
In the case of `OCCCC(F)(F)C(F)(F)C(F)(F)C(F)(F)C(F)(F)C(F)(F)C(F)(F)F`, the AC50 is reported as 30 µM (active) and 21.3 µM (active).
With `O=C(O)C(F)(F)C(F)(F)C(F)(F)C(F)(F)C(F)(F)C(F)(F)C(F)(F)C(F)(F)C(F)(F)C(F)F` the AC50 was 17.3 µM (active) and 1.67 µM (active).
In the case of `O=C(O)C(F)(F)C(F)(F)C(F)(F)F`, the outcome is reported as “inactive”.
`OCC(F)(F)C(F)(F)C(F)(F)C(F)F` was tested, and the outcome was “inactive”.
`OCC(F)(F)C(F)(F)C(F)(F)C(F)(F)C(F)(F)C(F)(F)F` was tested, and the outcome was “inactive”.
